Menin MLL FP FL – qHTS Assay for Inhibitors Targeting the Menin-MLL Interaction in MLL Related Leukemias: Competition With Fluorescein Labeled MLL-derived Peptide; Fluorescence polarization, fluorescein-MLL peptide displacement from menin; FP activity change, % at 61.4 µM; 290,000 tested, under 10 active; active = well fitted curve in the direction sought with a large enough effect in the polarisation, not every such curve was filed as active; inconclusive = small, poorly fitted or top-dose-only effect, or effect the other way, or a change in a side signal; inactive = no such curve, though single readings can be large or run the other way; the % refers to the polarisation
Akt phos inh – HTS Assay for Inhibitors of Akt Phophorylation: Primary Screen | Neuro2A IGF-stimulated pAkt S473 HTRF, 20 min; stronger effect = lower value | activity change, % for hits at 50 µM | actives 0.32% (n = 360,000); in the data active = activity change below about -80%; inconclusive = mostly about -51% to -80%
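Single-point screen (50 µM final compound) in Neuro2A cells stimulated 20 min with 6 nM IGF at 37 deg C. After lysis, Ser473-phosphorylated Akt read by HTRF (ex 330 nm, em 615/665 nm) as the 665/615 ratio.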
LDHA inh – qHTS assay for inhibitors of human lactate dehydrogenase. activity change, % (values are at about 110 or 230 µM). actives 0.15% (n = 480,000). purified LDHA, NADH/diaphorase-resazurin fluorescence; stronger effect = lower value. AID 1347041, 2019; in the data active = activity change below about -30%; inconclusive = mostly about -25% to -30%
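LDH5 2 nM; NADH 0.06 mM, pyruvate 0.2 mM; 200 mM Tris pH 7.4, EDTA, Tween-20; 5 min RT. Detection: diaphorase 0.133 mg/mL + resazurin 37 µM, fluorescence ex540/em590 at 0 and 20 min; normalized to enzyme-free and DMSO wells.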
MLL CXXC-DNA inh – qHTS Fluorescence Polarization Assay for Inhibitors of MLL CXXC domain - DNA interaction; MLL-CXXC / FITC-HOXA9 DNA fluorescence polarization; actives 0.037% (n = 290,000); Potency, µM (series often up to 115 µM), most hits filed as inhibitors; Histone-lysine N-methyltransferase 2A (Homo sapiens), Q03164; active = well fitted inhibition curve with a large enough effect in the polarisation, with a control signal flat, not every such curve was filed as active; inconclusive = small, poorly fitted or top-dose-only effect, or effect the other way, or a change in a side signal; inactive = no such curve, though single readings can be large or run the other way; the % refers to the polarisation
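Steps: dispense CXXC domain solution (7 uM) → pin compounds or unlabeled HOX-A9 DNA control → 5 min ambient → add FLSN-HOX-A9 solution (50 nM) → spin → 30 min ambient → fluorescence polarization. Tris pH 7.5/NaCl/DTT/BSA buffer.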
Menin MLL FP TR – qHTS Assay for Inhibitors Targeting the Menin-MLL Interaction in MLL Related Leukemias: Competition With Texas Red Labeled MLL-derived Mutant Peptide. O00255. Menin + Texas Red MLL mutant peptide, fluorescence polarization. Potency, µM (series often up to 61.6 µM), hits mostly inhibitors. actives 0.23% (n = 270,000); active = well fitted inhibition curve with a large enough effect in the polarisation, with a control signal flat, not every such curve was filed as active; inconclusive = small, poorly fitted or top-dose-only effect, or effect the other way, or a change in a side signal; inactive = no such curve, though single readings can be large or run the other way; the % refers to the polarisation
IDH1 R132H inh – qHTS for Inhibitors of mutant isocitrate dehydrogenase 1 (IDH1): qHTS. Isocitrate dehydrogenase [NADP] cytoplasmic (Homo sapiens), O75874. IDH1-R132H enzyme, NADPH consumption, diaphorase/resazurin fluorescence. Potency, µM (titrated, usually from 76.6 µM), most hits filed as inhibitors. actives 0.093% (n = 390,000). AID 602179, 2012; active = well fitted inhibition curve with a large enough effect; inconclusive = small, poorly fitted or top-dose-only effect; inactive = no such curve, though single readings can be large or run the other way; note: nearly all actives have a fitted effect of over 65% in size
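IDH1-R132H (0.5 ug/mL dispensed) in pH 7.5 Tris buffer was preincubated 30 min with compound, then given a substrate mix of 0.016 mM NADPH and 2 mM alpha-KG for 80 min at room temperature; remaining NADPH was read by diaphorase/resazurin fluorescence.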
Large screens that a line does not name were inactive. This is a sample that favours compounds with a hit; in the whole collection about 0.54% have one here.

CSc1nc(C(C)(C)C)cc(C(F)(F)F)c1C#N	none (no result: Menin MLL FP FL, Akt phos inh, MLL CXXC-DNA inh, Menin MLL FP TR, IDH1 R132H inh)
COc1ccc2cc(C#N)c(SCC(=O)NNC(=O)Cc3ccccc3)nc2c1	Menin MLL FP TR 11.2µM
CCOC(=O)C1=C(C)N(C2CCCCC2)C(=O)C1	Akt phos inh -101.2%
N#CCCn1c(C2CCCCC2)nc2ccccc21	Akt phos inh -121.5%
Cc1cc(C)c(S(=O)(=O)NCCn2c(C)cc3ccccc32)c(C)c1	Menin MLL FP TR inconclusive
COc1ccccc1-n1c(SCC(=O)O)nc2c(sc(=S)n2-c2ccc(Cl)c(C)c2)c1=O	Menin MLL FP TR inconclusive
CCOCc1ccc(CNC(=O)/C=C/c2ccco2)cc1	none (no result: Menin MLL FP FL, Akt phos inh, MLL CXXC-DNA inh, Menin MLL FP TR, IDH1 R132H inh)
CN(CC(=O)NC(C)(C)C)C(=O)c1ccc2ccccc2n1	LDHA inh -32.5 (no result: Menin MLL FP FL, Akt phos inh, MLL CXXC-DNA inh, Menin MLL FP TR, IDH1 R132H inh)
COc1ccccc1-n1[nH]c(C)c(Cc2ccccc2Cl)c1=O	LDHA inh -43.5 (no result: Menin MLL FP FL, Akt phos inh, MLL CXXC-DNA inh, Menin MLL FP TR, IDH1 R132H inh)
Cc1ccc(S(=O)(=O)NCCn2c(C)cc3ccccc32)cc1	Menin MLL FP TR 28.2µM (no result: Akt phos inh, LDHA inh, IDH1 R132H inh)
CCOC(=O)C1=C(c2ccccc2)N=c2s/c(=C\c3ccc(O)cc3)c(=O)n2C1c1cccs1 (configuration not stated)	Menin MLL FP FL inconclusive, MLL CXXC-DNA inh inconclusive, Menin MLL FP TR 35.5µM (no result: Akt phos inh)
O=c1c2ccccc2nc2n1CCCCC2	none
CC1(C)OC(=O)C(=CNc2ccccn2)C(=O)O1	none (no result: Menin MLL FP TR)
Cc1ccc(Cn2nnc3c(=O)n(CC(=O)N4CCCCCC4)cnc32)cc1	none (no result: Menin MLL FP FL, Akt phos inh, MLL CXXC-DNA inh, Menin MLL FP TR, IDH1 R132H inh)
NC(=O)c1cc(S(=O)(=O)NCC2CCN(Cc3ccccc3F)CC2)cs1	none (no result: Menin MLL FP FL, Akt phos inh, MLL CXXC-DNA inh, Menin MLL FP TR, IDH1 R132H inh)
COc1ccc(CC(=O)Nc2ccc(-c3nnc(-c4ccccc4)o3)cc2)cc1OC	Akt phos inh -118.4%
COC(=O)c1ccc(NC(=O)C2CC(=O)N(c3cc(C)ccc3C)C2)cc1 (configuration not stated)	Akt phos inh -105.0%
O=C(c1ccc2snnc2c1)N1CCSCC1	Akt phos inh -107.9%
c1cncc(-c2nnc(-c3cccnc3)nn2)c1	none
CCOc1ccccc1CN1CCC(N2CCOCC2)CC1	LDHA inh -31.3
O=C(Nc1cccc2ncccc12)c1cccc(F)c1	Akt phos inh -107.3%
COc1ccccc1CNS(=O)(=O)c1ccc2[nH]cc(C(=O)O)c(=O)c2c1	LDHA inh -56.3
ClC1(Cl)CC1Cn1c(C2CC2)nc2ccccc21 (configuration not stated)	none
CCCCOc1cc(/C=C/C(=O)c2ccc3c(c2)OCCO3)ccc1OC	none (no result: Menin MLL FP FL, Akt phos inh, MLL CXXC-DNA inh, Menin MLL FP TR, IDH1 R132H inh)
CCOc1cc(N2CCOCC2)c(OCC)cc1NC(C)C(=O)N1CCN(CC)CC1 (configuration not stated)	Menin MLL FP TR 31.6µM
Cn1c(SCC(=O)Nc2ccc3cn[nH]c3c2)nnc1-c1cnccn1	Akt phos inh -97.3%
Cc1ccc(CNC(=O)c2ccc(Sc3ccc(C)cc3)c(N)c2)cc1	none (no result: Menin MLL FP FL, Akt phos inh, MLL CXXC-DNA inh, Menin MLL FP TR, IDH1 R132H inh)
Cc1cc(Cl)ccc1OCC(=O)NCCOc1nc(N2CCCCC2)nc(N2CCOCC2)n1	none
COc1cc(C)nc(OCCNC(=O)COc2ccc(Cl)cc2C)n1	Akt phos inh -108.6%
O=C(COc1ccccc1-c1noc(-c2ccc(Cl)cc2)n1)NCc1ccccc1	none (no result: Menin MLL FP FL, Akt phos inh, MLL CXXC-DNA inh, Menin MLL FP TR, IDH1 R132H inh)
Cc1nccc(-c2cccc(NC(=O)c3cccc[n+]3[O-])c2)n1	none (no result: Menin MLL FP FL, Akt phos inh, MLL CXXC-DNA inh, Menin MLL FP TR, IDH1 R132H inh)
CC1(C)Oc2ccc3ccc(=O)oc3c2/C(=C/NNC(N)=S)C1=O	none
CS(=O)(=O)N(CC(=O)Nc1ccccc1C(=O)NCC1CCCO1)c1ccc(F)c(F)c1 (configuration not stated)	none (no result: Menin MLL FP FL, Akt phos inh, MLL CXXC-DNA inh, Menin MLL FP TR, IDH1 R132H inh)
O=C(Nc1ccc(Cl)c(Cl)c1)c1ccc(Cn2c(=O)[nH]c3ccsc3c2=O)cc1	LDHA inh -32.2
O=C(NCC1(c2ccccc2)CCCC1)c1ccc(S(=O)(=O)N2CCCC2)cc1	none (no result: Menin MLL FP FL, Akt phos inh, MLL CXXC-DNA inh, Menin MLL FP TR, IDH1 R132H inh)
CCCCNC(C(=O)Nc1ccc([N+](=O)[O-])cc1Br)c1ccccc1 (configuration not stated)	LDHA inh -31.5 (no result: Menin MLL FP FL)

Bioassay records as filed in PubChem.
